Assay results as given in article PMC4336329 (PLoS ONE, 2015).
About 14,000 (4.5%) of roughly 310,000 compounds showed an effect of 50% or more. The effect is printed as a negative number. The list comes from a sample in which strong results are over-represented; it also holds similar structures and randomly drawn compounds.

target: human ether-à-go-go-related gene (hERG) potassium channel (human, UniProt Q12809); assay: primary screen, population patch clamp on CHO cells stably expressing hERG; higher = less effect of the substance
Sequence (Q12809 whole entry, looked up): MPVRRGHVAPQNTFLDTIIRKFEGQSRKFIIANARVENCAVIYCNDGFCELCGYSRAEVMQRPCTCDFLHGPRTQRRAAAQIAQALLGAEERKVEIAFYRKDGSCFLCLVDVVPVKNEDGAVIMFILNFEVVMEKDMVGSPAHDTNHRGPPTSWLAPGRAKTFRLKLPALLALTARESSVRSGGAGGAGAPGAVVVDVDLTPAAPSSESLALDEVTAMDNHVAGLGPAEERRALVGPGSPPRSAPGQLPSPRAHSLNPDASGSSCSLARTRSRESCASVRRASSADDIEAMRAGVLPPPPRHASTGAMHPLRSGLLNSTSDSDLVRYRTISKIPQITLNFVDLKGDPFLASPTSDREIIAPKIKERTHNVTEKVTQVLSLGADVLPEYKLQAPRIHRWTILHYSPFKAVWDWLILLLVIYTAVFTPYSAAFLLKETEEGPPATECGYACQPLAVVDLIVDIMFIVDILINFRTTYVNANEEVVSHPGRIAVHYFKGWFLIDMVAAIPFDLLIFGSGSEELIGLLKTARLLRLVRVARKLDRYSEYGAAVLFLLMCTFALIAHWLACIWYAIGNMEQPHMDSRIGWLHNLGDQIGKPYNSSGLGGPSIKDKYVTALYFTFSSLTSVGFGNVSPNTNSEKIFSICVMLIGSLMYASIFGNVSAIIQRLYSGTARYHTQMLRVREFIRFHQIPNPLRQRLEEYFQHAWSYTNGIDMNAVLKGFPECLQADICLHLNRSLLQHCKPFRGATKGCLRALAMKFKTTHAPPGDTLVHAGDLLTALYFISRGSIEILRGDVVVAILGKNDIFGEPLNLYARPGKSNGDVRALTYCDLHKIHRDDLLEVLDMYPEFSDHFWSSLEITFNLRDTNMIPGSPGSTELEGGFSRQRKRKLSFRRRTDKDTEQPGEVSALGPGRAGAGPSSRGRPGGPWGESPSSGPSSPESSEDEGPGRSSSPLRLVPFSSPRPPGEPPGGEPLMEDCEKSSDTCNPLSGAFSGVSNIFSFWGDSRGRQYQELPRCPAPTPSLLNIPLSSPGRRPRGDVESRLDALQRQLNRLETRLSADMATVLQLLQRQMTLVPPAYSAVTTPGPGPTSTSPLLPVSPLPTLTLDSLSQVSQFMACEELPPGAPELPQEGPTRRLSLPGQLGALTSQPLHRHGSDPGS
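Also: peak tail current of the secondary pulse compared with the same well before compound.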

Compound	hERG current change (%, negative = inhibition) at 10uM
COc1cc(C)c(CN2CCC(Cc3ccccc3)CC2)cc1C	-45.3%
O=C(O)CCC(=O)N1CCC(n2nnc3cc(C(F)(F)F)ccc32)CC1	10.5%
CCOn1c(=O)c(-c2ccccc2)[n+]([O-])c2ccccc21	1.67%
Clc1ccc(CN2CCCCCCC2)cc1Cl	3.83%
c1ccc(CC2CCN(c3nnnn3-c3ccccc3)CC2)cc1	-13.1%
N#CCc1nc(CSc2nc3ccccc3s2)cs1	-2.16%
Cc1ccc(C(=O)N2CCN(c3ccc(NC(=O)Cc4ccccc4)cc3)CC2)cc1	-71.5%
CC(=O)c1ccc(NC(=O)CSc2nc(=O)n(CCN3CCOCC3)c3c2CCC3)cc1	-7.74%
CCOCCn1c(=O)c2c(nc3n2CC(C)CN3Cc2ccccc2)n(C)c1=O (centres unmarked)	-49.5%
C=CCNC(=O)CN1N=C(c2ccc(C)cc2)CCC1=O	-44.3%
COc1cccc(NC(=S)NCCc2ccccn2)c1	7.98%
CCOc1ccc(N(CC(=O)N2CCN(Cc3ccccc3)CC2)S(C)(=O)=O)cc1	-12.2%
CCOc1ccc(CCNC(=O)COC(=O)Cc2ccc(F)cc2)cc1OCC	-26.6%
CC(C)Oc1ccccc1OCCN(C)C.O=C(O)C(=O)O	6.22%
CCCn1ncc(CN2CCN(CCc3ccccc3)C(CCO)C2)c1C (centres unmarked)	-46.9%
O=[N+]([O-])c1ccc(OCC(O)CNCCNc2nccc(C(F)(F)F)n2)cc1 (centres unmarked)	-79.2%
COC(=O)C1=C(C(=O)OC)[C@@H]2N(Cc3ccccc3)c3ccccc3[C@@]23C[C@@H](C(=O)OC)N(C(=O)NC2CCCCC2)C3=N1	-12.1%
Cc1ccc(CNc2ccc3c(c2)nc(C)n3C)cc1	-21.9%
CCOC(=O)C1(Cc2ccc(Cl)cc2)CCN(C(C)CCn2cccn2)CC1 (centres unmarked)	-87.2%
CN(C)CCNC(=O)c1ccc2c(c1)N(Cc1ccc(F)cc1)CCS2	-32.8%
COc1ccc(CNC(=O)c2cc(=O)c3cc(C)c(C)cc3o2)cc1	19.3%
O=C(CSC1=NCCS1)Nc1ccc(S(=O)(=O)NC2CCCCC2)cc1	-8.65%
CS(=O)(=O)N(CC(=O)NCc1ccc2c(c1)OCO2)c1ccccc1	6.97%
CCN1CCN(c2nc(-c3ccncc3)nc3ccccc23)CC1	-77.8%
Cn1c(=O)n(C)c2cc(NC(=O)COc3ccc(F)cc3)ccc21	-41.8%
Cc1cc(-c2nn(-c3ccccc3F)cc2CN2CCC(C(N)=O)CC2)c(C)s1	-28.5%
